Assay outcomes from PubChem.
Pf growth 96h: Primary qHTS for delayed death inhibitors of the malarial parasite plastid, 96 hour incubation | Potency, µM (titrated, usually from 28.7 µM), most hits filed as inhibitors | AID 504834, 2011 | 320,000 compounds, 6.9% hits | P. falciparum luciferase reporter growth, 96 h
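Compounds incubated with erythrocytes infected by luciferase-expressing P. falciparum (2% hematocrit, 0.05% parasitemia final) for 96 hours, 37 C in 5% CO2. Growth inhibition scored as decreased luciferase luminescence.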
Cycloheximide cs: Cycloheximide Counterscreen for Small Molecule Inhibitors of Shiga Toxin; cell reporter, cycloheximide protein synthesis inhibition counterscreen; max response, %; 300,000 compounds, 12% hits; AID 2314, 2010; in the data active = max response mostly above about 13%, no sharp cut-off; inactive = mostly below about 14%; note: read at 38.3 µM for the half of the compounds with a filed dose
Shiga inhibitor: A qHTS for Small Molecule Inhibitors of Shiga Toxin; Vero cells, Shiga toxin protein synthesis inhibition reporter; inhibition, % at 38.7 µM; 290,000 compounds, 9.2% hits; in the data active = inhibition mostly above about 28%, no sharp cut-off; inactive = mostly below about 43%
NS1 inh: qHTS Assay for Inhibitors of Influenza NS1 Protein Function; Potency, µM (series often up to 46.1 µM); 270,000 compounds, 0.4% hits; calls by dose curve; note: actives are rising curves; nearly all actives have a fitted effect of over 50% in size
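Read-out: OD600 growth recovery of NS1-expressing budding yeast. Cells grown overnight at 30C in -URA glucose medium, washed, resuspended and diluted 1:100 in 2% galactose assay medium, pH 6.0. Same strain lacking NS1 served as positive control.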
Pf growth 48h: Primary qHTS for delayed death inhibitors of the malarial parasite plastid, 48 hour incubation; AID 504832, 2011; P. falciparum luciferase growth in erythrocytes, 48 h; 310,000 compounds, 5.9% hits; Potency, µM (highest dose often 28.7 µM), most hits filed as inhibitors
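Read-out is firefly luciferase luminescence from an integrated reporter in P. falciparum, so falling signal marks reduced parasite growth. Infected erythrocytes were at 2% hematocrit and 0.1% parasitemia (final) in Albumax-supplemented RPMI 1640.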
Of the large screens only hits and unclear results are named; the others gave an inactive call. The list is not random: actives were taken first. Their share in the collection is about 21%. Unless noted, calls come from the whole dose curve; as a rule, active = well fitted inhibition curve with a large enough effect; inconclusive = small, poorly fitted or top-dose-only effect, or another doubt; inactive = no such curve, though single readings can be large or run the other way.

O=S(=O)(c1ccc(Br)cc1)N1CCCc2ccccc21	Pf growth 96h inconclusive, Cycloheximide cs 12
CCCS(=O)(=O)c1c(S(=O)(=O)CCC)c2c(N)cccn2c1C(=O)c1ccc(F)cc1	NS1 inh inconclusive, Pf growth 48h 10µM
CC(=O)OCCBr	none (no result: Pf growth 96h, NS1 inh, Pf growth 48h)
O=C(Nc1ccc(Br)cc1)C1CC(c2c(F)cccc2Cl)=NO1 (stereo unspecified)	Cycloheximide cs 12.5
CCCOc1ccc(C(=O)OCCN(CC)CC)cc1N	none (no result: Cycloheximide cs, Shiga inhibitor, NS1 inh)
O=[N+]([O-])c1ccc(OCc2cnc(Cl)s2)c([N+](=O)[O-])c1	Cycloheximide cs 20, Pf growth 48h inconclusive
O=C(NC(=S)N1CCc2ccccc21)c1ccccc1Br	Pf growth 96h inconclusive, Cycloheximide cs 24.7, Shiga inhibitor 95.8
CCCCCCOC1(c2ccccc2)OC(=O)c2ccccc21 (stereo unspecified)	Pf growth 96h 8.3µM, Pf growth 48h 10µM
COC(=O)c1ccc(NC(=O)Cc2ccc(C)cc2)cc1	none (no result: Pf growth 48h)
Cn1c(COc2cccc3cccnc23)nnc1SCC(=O)O	Pf growth 96h 10.4µM
CC(C)CCOP(=O)(c1ccccc1)c1ccccc1	Pf growth 96h inconclusive, Pf growth 48h 15µM
Cc1ccccc1NC(=O)N1CCNC(=O)C1CC(=O)Nc1cc(Cl)ccc1Cl (stereo unspecified)	Pf growth 48h inconclusive
CCCOP(=O)(c1ccc(N(C)C)cc1)C(O)c1ccc(Cl)cc1Cl (stereo unspecified)	Pf growth 96h 13.1µM, Pf growth 48h 7.38µM
CCN(CC(=O)Nc1cccc(C(C)=O)c1)S(=O)(=O)c1ccccc1	Pf growth 96h 9.3µM, Pf growth 48h inconclusive
CN1CCN(C(=O)c2ccccc2NC(=O)c2ccccc2Br)CC1	none
Cc1occc1C(=O)N/N=C/C=C/c1ccccc1	Cycloheximide cs 41.1 (no result: NS1 inh)
CCCC(=O)NC(=S)c1c(C)n(C)n(-c2ccccc2)c1=O	none
COc1cc(/C=N/NC2=NC(C)(C)Cc3ccccc32)cc(OC)c1OC	Pf growth 48h inconclusive
Cc1nc(SCC(=O)OCc2ccccc2)c(C#N)c(-c2ccccc2)c1C(=O)Nc1ccccc1	Pf growth 96h inconclusive, Pf growth 48h inconclusive
O=C1c2ccccc2C(=O)N1CC(O)COc1ccc(Br)cc1 (stereo unspecified)	Pf growth 96h inconclusive, Cycloheximide cs 13
COc1ccc(C(=O)NCCCCCCNC(=O)c2ccc(OC)cc2)cc1	Cycloheximide cs 16
COc1ccc(CCNC(=O)c2cc(-c3cc(Cl)ccc3O)n[nH]2)cc1OC	Pf growth 48h inconclusive
NC(=O)c1ccccc1NC(=O)CN1CCN(Cc2ccc(Cl)cc2Cl)CC1	Pf growth 48h inconclusive
CCOc1ccccc1CNCc1ccc(F)cc1	none
CCCS(=O)(=O)N1CCN(Cc2ccc3c(c2)c2ccccc2n3CC)CC1	Pf growth 48h 9.3µM
C#CC[N+](C)(C)CC#Cc1ccccc1	Pf growth 48h 1.65µM
COCCNc1nc2nonc2nc1N1CCC(N(C)C)C1 (stereo unspecified)	Pf growth 96h 6.57µM
COc1ccc(-c2n[nH]c(=S)n2-c2ccc(C)cc2)cc1OC	Pf growth 96h inconclusive
C[C@@]12CCc3occc3[C@H]1CC[C@@]13C[C@@H](CC[C@H]12)[C@@](O)(CO)C3	none (no result: Pf growth 96h, NS1 inh, Pf growth 48h)
NC(Cc1c[nH]c2ccccc12)C(=O)NCc1ccco1 (stereo unspecified)	none
CC1CCCCN1CCNC(=O)C1CCN(S(=O)(=O)c2cccc3cccnc23)CC1 (stereo unspecified)	Pf growth 96h 4.65µM, Pf growth 48h inconclusive
Cc1cc2nc3c(c(=O)n2[nH]1)CCCC3	Pf growth 48h 12µM
Cc1ccc2cc(CN(C(=O)c3cccnc3)C(C)C)c(=O)[nH]c2c1	Pf growth 96h inconclusive, Pf growth 48h 12µM
O=C1NC(=O)N(Cc2ccccc2)C(=O)/C1=C/c1cnn(-c2ccccc2)c1	Cycloheximide cs 30.4, Shiga inhibitor 51.3 (no result: NS1 inh)
Cc1cc(OC(C)C(=O)Nc2ccccc2C(=O)N2CCCC2)ccc1Cl (stereo unspecified)	none
O=C(Nc1ccc(Br)c2ccccc12)c1ccc2ccccc2c1O	Pf growth 96h 9.3µM, Cycloheximide cs 22, Shiga inhibitor 44, Pf growth 48h 12µM
Cc1ccccc1OCCNCC(C)O (stereo unspecified)	Pf growth 96h 13µM
O=C(NCC1CCCO1)C(c1ccncc1)N(Cc1cccs1)C(=O)CN1C(=O)c2ccccc2S1(=O)=O (stereo unspecified)	Cycloheximide cs 11
COc1ccc(/C(N)=N/OC(=O)c2cccc([N+](=O)[O-])c2C)cc1	Pf growth 48h inconclusive
Cc1ccc(OCCNC(=O)c2ccc(C)cc2)cc1	Pf growth 96h inconclusive, Cycloheximide cs 46, Shiga inhibitor 79
CCCCN(CCCC)C1=Nc2ccccc2N/C1=C(/C#N)C(=O)OCC	Pf growth 96h inconclusive
O=C(CSc1ccc(-c2ccccc2)nn1)N1CCOCC1	Cycloheximide cs 24
CCN(CC)S(=O)(=O)c1ccc2oc(Nc3ccc(OC)cc3OC)nc2c1	Pf growth 96h 10µM, Pf growth 48h inconclusive
O=C(COc1ccc(F)cc1)NCC1(N2CCCCC2)CCCCC1	none (no result: Cycloheximide cs, Shiga inhibitor, NS1 inh)
COc1ccc(NC2=C(NC(C)=O)C(=O)c3ccccc3C2=O)cc1	Pf growth 48h inconclusive
O=C(Nc1ccccc1)NC1(C(=O)NCc2ccc3c(c2)OCO3)CCCCC1	Pf growth 96h inconclusive
CCc1cc2c(=O)c(-c3nc4ccccc4[nH]3)coc2c(CN2CCC(C)CC2)c1O	none (no result: Pf growth 96h, Cycloheximide cs, Shiga inhibitor, Pf growth 48h)
O=C(/C=C/C=C/c1ccccc1)c1ccco1	Cycloheximide cs 51.3, Shiga inhibitor 102.8
O=C(/C=C/c1ccccc1)N1CCN(C(=O)c2ccco2)CC1	none (no result: Pf growth 96h)
COc1ccc(C(=O)NCCOc2cccc(OC)c2)cc1	none
Cn1ccnc1C1CCCCN1C(=O)c1cc(COc2ccc(F)cc2F)on1 (stereo unspecified)	Pf growth 96h inconclusive, Pf growth 48h inconclusive
COC(=O)C1=CN(C2CC2)C=C(C(=O)OC)C1c1ccccc1OC	Pf growth 48h 11.7µM
CC1(C)CC(NC(=O)C23CCC(C)(C(=O)C2)C3(C)C)CC(C)(C)N1 (stereo unspecified)	Pf growth 48h inconclusive
O=C(NCCCN1CCCC1=O)Nc1ccc(Cl)cc1Cl	Cycloheximide cs 16
CCCc1nnc(NC(=O)c2cccc(OC)c2)s1	Cycloheximide cs 62, Shiga inhibitor 73
COc1cc(CNc2nc3c(C)cc(C)cc3s2)ccc1O	Cycloheximide cs 25, Shiga inhibitor 48 (no result: Pf growth 48h)
CC(=O)c1cc2c(cc1NC(=O)CCCC(=O)O)OCO2	none
CC1CCN(Cc2nc(-c3ccccc3)no2)CC1	Cycloheximide cs 23.1
CCCC(NC(=O)CCl)c1ccccc1 (stereo unspecified)	Pf growth 96h inconclusive, Pf growth 48h 9.3µM
Cc1noc(C)c1CSc1nnc(-c2cc(Cl)ccc2Cl)n1N	none
